# Reference: paper PMC5540273 (PLoS ONE, 2017)
# Tested on: LYN
# Conditions: concentration: 1 μM, replicates: in singlicate; n = 1
# 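Further: KINOMEscan kinase panel screen.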
row,Structure (SMILES),%Inh [%]
1,COc1ccc(CNC(=O)NC2CCN(c3ccnc(Nc4ccc(OC)cc4)n3)C2)cc1 (centres unmarked) [GSK1379727],0
2,c1ccc(-c2cc(-c3c[nH]nc3-c3ccccn3)ccn2)cc1 [GW576604],0
3,Cn1cc(-c2ccc3c(c2)CCN3C(=O)Cc2ccccc2Cl)c2c(N)ncnc21 [GSK2608885],99.2
4,CNc1ncnc2[nH]ncc12 [SKF-18355],0
5,Fc1ccc(-c2ncn(CCCN3CCOCC3)c2-c2ccccn2)cc1 [SB-211742],0
6,NS(=O)(=O)c1cccc(-c2ccc3ncc(N4CCOCC4)nc3c2)c1 [GSK1535721],0
7,COc1ccc(Nc2nccc(N3CCC(NC(=O)Nc4cc(C)ccc4C)C3)n2)cc1 (centres unmarked) [GSK1379741],73
8,COCCNC(=O)c1ccc(-c2cc(C(=O)NC3CC3)cc(F)c2C)cc1 [GW868318],14
9,Cc1nnc(-c2ccc3ncc(-c4ccc(S(C)=O)cc4)n3c2)o1 (centres unmarked),18
10,c1ccc(-c2n[nH]cc2-c2ccnc3ccccc23)nc1 [GW271431],0
11,Cn1ccc2ncnc(Oc3ccc(NC(=O)Nc4ccncc4)c(Cl)c3)c21,0
12,Cc1cn2c(=O)cc(N3CCOCC3)nc2n1Cc1cccc(Cl)c1Cl [GSK2334006],4
13,Fc1ccc(-c2ncn(CCCN3CCOCC3)c2-c2cccnc2)cc1 [SB-211743],0
14,Cc1cccc(-c2nc(Nc3ccc4ncsc4c3)c3ccccc3n2)n1 [GW867588],0
15,Cc1cccc(Cn2ccn3c(=O)cc(N4CCOCC4)nc23)c1 [GSK2297542],0
16,N#Cc1c(N2CCOCC2)sc(-c2ccn[nH]2)c1-c1ccc(Cl)cc1,0
17,COc1cc2c(cc1OCCN1CCN(C)CC1)ncc1c3ccc(C#N)cc3[nH]c21,19
18,CN(C1=C(c2ccccc2)C(=O)NC1=O)c1ccccc1 [SB-334860],0

row,Structure (SMILES),%Inh [%]
1,O=C1NC(=O)C(N2CCc3ccccc32)=C1c1cccc(Cl)c1 [SB-408010],7
2,O=c1cc(N2CCOCC2)nc2n(Cc3cccc(Cl)c3Cl)c(C3CC3)nn12 [GSK2358994],0
3,[2H]C([2H])(c1cccc(C(F)(F)F)c1C)n1ccn2c(=O)nc(N3CCOCC3)cc12 [GSK2336394],0
4,CC(C)(CN)c1nc(-c2ccc(Cl)c(O)c2)c(-c2ccncc2)[nH]1.O=C(O)C(F)(F)F [SB-477794],91.1
5,CCc1nc(-c2cccc(C)c2)c(-c2ccnc(NCc3ccccc3)c2)s1,8
6,Cc1cccc(-c2nc(-c3ccc(S(C)(=O)=O)cc3)sc2-c2ccncc2)c1,14
7,CCc1ccnc(/C=C/c2n[nH]c3cc(Sc4ccccc4C(=O)NC)ccc23)c1,23
8,CSc1ccc(-c2cc3ncnc(SCC(=O)O)c3s2)cc1,0
9,CC(=O)Nc1ccc(COc2ccc(Nc3ccnc4cc(-c5ccccn5)ccc34)cc2)cc1.Cl [GW440148],1
10,COc1cc2ncn(-c3cc(OCc4sccc4Cl)c(C(N)=O)s3)c2cc1OC [GSK448459],0
11,Fc1ccc(-c2nn3c(OCC(F)(F)F)cccc3c2-c2ccncc2)cc1 [GW514784],0
12,CC(C)(C)n1cnc2c(N)ncnc21 [SKF-97359],0
13,O=C(NCCNc1ccnc(Nc2ccc(F)cc2)n1)c1cc2ccccc2s1 [GSK1379874],0
14,COc1ccc(S(=O)(=O)NC2CCN(c3cc(C)nc(Nc4cccc(C#N)c4)n3)CC2)cc1.O=C(O)C(F)(F)F [GSK1653539],0
15,Cc1ccc(C(=O)NCC(N)=O)cc1-n1c(C)cc(OCc2ccc(F)cc2F)c(Br)c1=O,18
16,Cl.Oc1cccc(Nc2ccnc3cc(-c4ccncc4)ccc23)c1 [GW494601],86
17,O=C(Nc1n[nH]c2cc(-c3cccc(F)c3)ccc12)C1CC1 [SB-735464],9
